Reference: PubChem BioAssay AID1578 (Sanford-Burnham Center for Chemical Genomics, 2009)
The whole screen tested about 290,000 compounds, of which about 3,000 (1%) were called active. What follows is part of a selection rich in actives, with near analogues and random picks from the rest. Unmarked numbers belong to inactive results. Rule as the data show it: active = inhibition mostly above about 36% (no sharp cut-off); inactive = mostly below about 34%.

test: inhibition of NOD1-driven NF-kB reporter – cell-based, luminescence, uHTS, primary screen (AID 1578); settings: NOD1-driven NF-kB luciferase reporter cells, at 4 µM, stronger effect = higher value;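 also: HEK-293T reporter cells stimulated with the NOD1 agonist gamma-tri-DAP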

SMILES | inhibition
COC(=O)c1ccc2nc(C)c(C)nc2c1 | -2.5%
COc1ccc(/C=C(\C#N)c2nc3ccccc3[nH]2)cc1O | 12%
Cc1ccc(S(=O)(=O)NC2CC2)s1 | 45.4% (active)
O=S(=O)(NC1CC1)c1ccccc1 | -1%
CCCCn1c(NC(=O)c2ccccc2)c(C#N)c2nc3ccccc3nc21 | 88.5% (active)
CCC(C)(C(=O)NC1CCCCC1)N(C(=O)CNC(C)=O)c1c(C)n(C)n(-c2ccccc2)c1=O (stereo not drawn) | -13.9%
O=C(Cn1c(=O)c2sccc2n(Cc2ccc([N+](=O)[O-])cc2)c1=O)NCCc1ccccc1 | -16.6%
COc1ccc(N(CC(=O)NCc2ccco2)C(=O)CCC(=O)Nc2nccs2)c(OC)c1 | -20.5%
CN(C)C(CNC(=O)/C=C/c1cccc(Cl)c1)c1ccccc1 (stereo not drawn) | -22.7%
CCN1C(=O)N(S(=O)(=O)C(F)(F)F)[C@@H](c2ccccc2)C(C(=O)OC)=C1C | 0.6%
CCc1ccc2[nH]c(=O)c(CN(CCCN3CCOCC3)C(=O)Nc3ccc(Cl)cc3)cc2c1 | -9.8%
CCOC(=O)CC(=O)CSc1nc2ccccc2c(=O)n1-c1ccc(C(=O)N2CCOCC2)cc1 | 6.8%
O=C(CN(C(=O)CNS(=O)(=O)c1ccccc1)c1ccc2c(c1)OCCO2)NC1CCCCC1 | -17.9%
CCCOc1ccc(C(=O)C(CN2CCCC2)c2ccccc2)cc1 (stereo not drawn) | 31.5%
NS(=O)(=O)c1ccc(N=Nc2ccc(O)c3ncccc23)cc1 | -6.1%
O=C(Cn1ncc(Cl)c(Cl)c1=O)N1CCOCC1 | 6.8%
Cc1ccc(Sc2ccc(NC(=O)CCl)cc2)cc1C | 21.2%
CC1CCN(S(=O)(=O)c2ccc3c(c2)NC(=O)CS3)CC1 | -43.2%
O=C(Nc1ccc(F)cc1)c1nc[nH]c1C(=O)Nc1ccc([N+](=O)[O-])cc1 | 45%
CC1CN(S(=O)(=O)c2ccc(C(=O)Nc3ccc(S(=O)(=O)Nc4ncccn4)cc3)cc2)CC(C)O1 (stereo not drawn) | -34.7%
COc1ccc(CNC(=O)C(c2ccc(C)o2)N(Cc2cccs2)C(=O)Cc2cccs2)cc1 (stereo not drawn) | 68.3% (active)

SMILES | inhibition
CC(C(=O)Nc1c2c(cc3c1CCC3)CCC2)N1CCCC1 (stereo not drawn) | 63.4% (active)
CCCn1c(/C=C/c2ccccc2)nc2ccccc21 | -41.4%
Cc1ccc(C)c(CS(=O)(=O)c2cn(CC(=O)N3CCCCC3)c3ccccc23)c1 | -19.4%
O=S(=O)(c1ccc(F)cc1)N1CCN(CC(O)COc2ccccc2F)CC1 (stereo not drawn) | -0.6%
Cc1ccc(C(=O)c2ccc([N+](=O)[O-])cc2)c(C)c1 | -4.2%
O=C(NCc1ccc2c(c1)OCO2)Nc1ccc([N+](=O)[O-])cc1 | -44.5%
Cc1csc(SCCn2c(N3CCOCC3)nc3c2c(=O)[nH]c(=O)n3C)n1 | -13.7%
CN(C)CCNC(=O)c1c(CSc2ccccc2)noc1C(=O)NCc1ccccc1 | -3.7%
CC(=O)Nc1nonc1NC(=O)CSc1ccccn1 | 2.6%
COc1cc(/C=C2\CCOC2=O)cc(OC)c1OC | -9.9%
Cc1ccc(OC(=O)c2ccncc2)c(C)c1 | -45.8%
Cc1ccc(C(=O)CSc2nnc(-c3ccccc3N)n2C)cc1C | -30.8%
Cc1cc([N+](=O)[O-])ccc1NC(=O)Nc1ccc(F)cc1F | -5%
Cc1cc(C(=O)Nc2nnc(C(F)(F)F)s2)cs1 | -7.7%
CCOC(=O)c1cnc(Nc2nc3ccccc3o2)nc1CN1CCN(C)CC1 | -1.5%
Cc1cc(-c2n[nH]c(=S)n2-c2ccc(C)c(C)c2)no1 | 84% (active)
O=[N+]([O-])c1cc(/C=N/O)ccc1Sc1ccccc1 | 8.1%
CC1(C)CC(=O)C(C=NCC2CCNCC2)=C(O)C1 | -6.2%
CC1=CN2C(=N)/C(=C/c3ccc(Sc4ccc(Cl)cc4)o3)C(=O)N=C2S1 | 76.7% (active)
Cn1ncc2c(O/N=C(\N)c3ccc(C(F)(F)F)cc3)ncnc21 | -5.2%
O=C(N/N=C/c1ccc(OC(=O)c2ccccc2Cl)cc1)c1ccccn1 | -55.2%

SMILES | inhibition
CCCNC(=O)C(=O)NCC1CCCN1CC (stereo not drawn) | -18.5%
COc1ccc(N=CC2=C(O)c3ccccc3C2=O)cc1 | 52.5%
N/C(=N\OC(=O)c1cc(Cl)ccc1Cl)c1ccccn1 | 9.6%
CCOC(=O)c1ccccc1NC(=O)CSc1ccc(-c2ccccn2)nn1 | -59.6%
CN(CC(=O)Nc1ccccc1Cl)C(=O)c1cc(=O)[nH]c2ccccc12 | -12.4%
Cc1ccc(Cn2nnc3c(=O)[nH]c(C4CCCN(S(=O)(=O)c5ccc(F)cc5)C4)nc32)cc1 (stereo not drawn) | -17.1%
CCn1nc(NC(=O)c2cccnc2)c2cc3cccc(C)c3nc21 | -11.6%
O=C(Nc1sc2c(c1C(=O)O)CCCCC2)c1ccccc1 | 43.3%
CCCCCCCCSc1nnc(/N=C/N(C)C)s1 | -11.4%
COc1ccc(C2=NN(S(C)(=O)=O)C(c3cccs3)C2)cc1 (stereo not drawn) | -16.2%
COC(=O)c1scc(C)c1NC(=O)c1ccc(Cl)cc1 | -13.3%
CC(C1CC1)N(Cc1ccccc1)C(=S)Nc1ccccc1Cl (stereo not drawn) | -9.7%
Cc1cc(C)n(C(=O)c2ccc(C)c(Br)c2)n1 | -2.6%
CCn1cc(C(=O)NCC(OC)OC)c(=O)c2cc(S(=O)(=O)N(C)C3CCCCC3)ccc21 | 59% (active)
CCOc1cc(C2C(C(=O)OC)=CN(Cc3ccc(Cl)cc3)C=C2C(=O)OC)ccc1O | -1.2%
Cc1c(C(=O)N2CCCC2)sc(NC(=O)c2ccco2)c1C#N | 48.7% (active)
CC1=CC(C)(C)N2C(=O)C3(C(C#N)=C(N)Oc4cc(C)oc(=O)c43)c3cccc1c32 (stereo not drawn) | -1.1%
CCc1oc2ccccc2c1C(=O)CCN1CCCCC1 | 39.5%
COCCN(Cc1cc2cc(C)ccc2n2nnnc12)C(=S)Nc1ccc(C)cc1 | 10.5%
COc1ccccc1-c1cnnc(N/N=C/c2ccc(-c3cccc(Br)c3)o2)n1 | 52.2% (active)
COc1ccc(C(=O)n2cnc3ccccc32)cc1 | -10.8%
